Inconclusive results are not listed. Active and inactive are the calls of the source. Calls follow the shape of the dose curve; as a rule, active = well fitted inhibition curve with a large enough effect; inconclusive = small, poorly fitted or top-dose-only effect; inactive = flat fitted curve, though single readings scatter.
What was measured:
Experiment in all cases: qHTS profiling for inhibitors of Plasmodium falciparum proliferation (AID 504749); also: nearly all actives have a fitted effect of over 60% in size
Settings in all cases: P. falciparum in erythrocytes, SYBR Green DNA, 72 h; series mostly up to 28.7 µM
CP238 = system: CP238
Procedure, shortened: (§1)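 P. falciparum-infected erythrocytes (0.3% parasitemia, 2.5% hematocrit) incubated with compound 72 h at 37 C, 5% CO2. Parasite DNA detected by SYBR Green after lysis, overnight at room temperature; normalised to 0.29 uM artemisinin and DMSO.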

CP247 = system: CP247
Procedure, shortened: as §1

CP250 = system: CP250
Procedure, shortened: as §1

CP252 = system: CP252
Procedure, shortened: as §1

CP256 = system: CP256
Procedure, shortened: as §1

CP260 = system: CP260
Procedure, shortened: as §1

CP262 = system: CP262
Procedure, shortened: as §1

CP265 = system: CP265
Procedure, shortened: as §1

CP266 = system: CP266
Procedure, shortened: as §1

CP268 = system: CP268
Procedure, shortened: as §1

CP269 = system: CP269
Procedure, shortened: as §1

CP286 = system: CP286
Procedure, shortened: as §1

CP291 = system: CP291
Procedure, shortened: as §1

CP297 = system: CP297
Procedure, shortened: as §1

CP305 = system: CP305
Procedure, shortened: as §1

CP315 = system: CP315
Procedure, shortened: as §1

CP325 = system: CP325
Procedure, shortened: as §1

CP329 = system: CP329
Procedure, shortened: as §1

CP335 = system: CP335
Procedure, shortened: as §1

DFO2036 = system: DFO2036
Procedure, shortened: as §1

DIV14 = system: DIV14
Procedure, shortened: as §1

DIV17 = system: DIV17
Procedure, shortened: as §1

Dd2 = system: Dd2
Procedure, shortened: as §1

ECU = system: ECU
Procedure, shortened: as §1

FAB9 = system: FAB9
Procedure, shortened: as §1

GB4 = system: GB4
Procedure, shortened: as §1

HB3 = system: HB3
Procedure, shortened: as §1

ICS = system: ICS
Procedure, shortened: as §1

JCK = system: JCK
Procedure, shortened: as §1

N140 = system: N140
Procedure, shortened: as §1

P93_24 = system: P93_24
Procedure, shortened: as §1

P94_40 = system: P94_40
Procedure, shortened: as §1

PAD = system: PAD
Procedure, shortened: as §1

PC15 = system: PC15
Procedure, shortened: as §1

PC26 = system: PC26
Procedure, shortened: as §1

PC49 = system: PC49
Procedure, shortened: as §1

SC27B = system: SC27B
Procedure, shortened: as §1

TAB109 = system: TAB109
Procedure, shortened: as §1

TAB113 = system: TAB113
Procedure, shortened: as §1

TAB165 = system: TAB165
Procedure, shortened: as §1

W2 = system: W2
Procedure, shortened: as §1

Measured: Potency

Cc1cn([C@H]2C[C@H](N=[N+]=[N-])[C@H](CO)O2)c(=O)[nH]c1=O
inactive: all assays above

Source: PubChem BioAssay (NCATS)
